M1 antag: human M1 muscarinic receptor antagonists, primary screen, CHO-K1 cells, Fluo-8 calcium fluorescence, 1536-well. Muscarinic acetylcholine receptor M1 (Homo sapiens), P11229. CHO-K1 hM1, ACh EC80 antagonist. inhibition, % at 3 µM. 360,000 tested, 1.3% active. AID 588852, 2011;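 active = percent inhibition above its own plate's cutoff, namely the mean of that plate's compound wells plus 3 SD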;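 note: peak over basal fluorescence ratio during 140 s after agonist addition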
Target sequence (P11229 whole entry, looked up): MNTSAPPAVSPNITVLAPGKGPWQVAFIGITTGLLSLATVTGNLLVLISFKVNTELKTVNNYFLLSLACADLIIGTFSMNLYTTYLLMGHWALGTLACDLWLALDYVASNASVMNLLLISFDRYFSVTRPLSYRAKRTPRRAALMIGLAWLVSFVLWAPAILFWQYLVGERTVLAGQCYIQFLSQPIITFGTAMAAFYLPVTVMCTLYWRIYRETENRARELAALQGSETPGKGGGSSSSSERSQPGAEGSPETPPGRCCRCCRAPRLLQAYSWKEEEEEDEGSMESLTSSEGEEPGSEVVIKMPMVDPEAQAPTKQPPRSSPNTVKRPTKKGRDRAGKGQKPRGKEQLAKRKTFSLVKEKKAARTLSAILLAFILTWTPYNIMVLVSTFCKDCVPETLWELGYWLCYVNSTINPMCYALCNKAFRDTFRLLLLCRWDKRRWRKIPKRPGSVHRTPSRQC
M1 PAM: human M1 muscarinic receptor positive allosteric modulators, primary screen, CHO-K1 cells, Fluo-8 calcium fluorescence, 1536-well | Muscarinic acetylcholine receptor M1 (Homo sapiens), P11229 | CHO-K1 hM1, ACh EC20; 0% = ACh EC20, 100% = maximal ACh | activation, % at 3 µM | 360,000 tested, 0.088% active; in the data active = activation above about 19%, passing the limit was not always enough
M1 ag parental: counter-screen for M1 agonists: effect in parental CHO-K1 cells; activation, % at 3 µM; 360,000 tested, 0.48% active; Fluo-8 calcium fluorescence; scaled to maximal ATP response, vehicle zero; AID 602248, 2012; in the data active = activation above about 15%;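 note: untransfected CHO-K1 host cells lacking M1 receptor as counterscreen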
CHO-K1 Ca antag: counter-screen for M1 antagonists: effect in parental CHO-K1 cells. 360,000 tested, 0.6% active. AID 602250. inhibition, % at 3 µM. ATP-induced calcium, Fluo-8 fluorescence;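 active = inhibition above a per-plate cutoff, the plate's mean sample inhibition plus 3 SD, cut at about 24% in these data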
CHO-K1 Ca PAM: nonselective calcium activators in parental CHO-K1 cells, primary screen, counter-screen for M1 PAM project, cell-based, Fluo-8 calcium fluorescence, full deck, 1536-well; 360,000 tested, 0.02% active; AID 602247, 2012; ATP EC20; 0% at ATP EC20, 100% at ATP max; activation, % at 3 µM;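 active = activation above the run cutoff, the mean activation of all test compounds plus 3 SD, cut at about 40% in these data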;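 note: peak over basal fluorescence ratio in a 140 s read after ATP addition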
M1 ag: human M1 muscarinic receptor agonists, primary screen, Fluo-8 calcium fluorescence, CHO-K1 cells, HTS; Muscarinic acetylcholine receptor M1 (Homo sapiens), P11229; CHO-K1 hM1, agonist mode; 0% DMSO, 100% acetylcholine EC100; 360,000 tested, 0.33% active; AID 588814, 2011; activation, % at 3 µM;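 active = activation above the run's mean compound activation plus 3 SD, cut at about 16% in these data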;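 note: peak over basal fluorescence ratio within a 140 s kinetic read after compound addition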
Each line names hits and unclear results; the compound was inactive in the other large screens. Sampled rows, rich in hits. Any-hit rate of the full collection: about 2.4%.

COc1cccc(C(c2nnnn2-c2ccc3c(c2)OCCO3)N2CCC(n3c(=O)[nH]c4ccccc43)CC2)c1OC (configuration not stated)	M1 ag 20.4
OC(c1ccccc1)(c1ccccc1)C1CN2CCC1CC2 (configuration not stated)	M1 antag 98.1
COc1ccccc1OCC#CCN1CCCCCC1	M1 antag 32.9
O=C(c1ccc(C(F)(F)F)cc1)C1CCCN(Cc2ccncc2)C1 (configuration not stated)	none
O=c1[nH]c2ccccc2n1C1CCN(C(c2ccccc2OC(F)(F)F)c2nnnn2-c2ccc3c(c2)OCCO3)CC1 (configuration not stated)	M1 ag parental 19.6
COc1ccc(-n2nnnc2C(c2cccc(OC)c2OC)N2CCC(n3c(=O)[nH]c4ccccc43)CC2)cc1 (configuration not stated)	M1 ag 22.9
CCN(CC)CC(=O)Nc1ccc(Cl)cc1C(=O)c1ccccc1	none
OC(c1ccccc1)(c1ccc(Cl)cc1)C1CN2CCC1CC2 (configuration not stated)	M1 antag 99.7
c1ccc(C2(NC3=NCCO3)CCCCC2)cc1	none
c1ccc(-c2[nH]c(-c3ccccc3)[n+](CC3CO3)c2-c2ccccc2)cc1 (configuration not stated)	none
COc1ccc(OCC#CCN2CCCCCC2)cc1	none
CCOc1cc(/C=C2/C(=O)NC(=O)N(c3ccc(CC)cc3)C2=O)ccc1OC(=O)c1cccs1	none
C[n+]1c(-c2ccccc2)cc(-c2ccc(Cl)cc2)cc1-c1ccccc1	none
c1ccc(C2CN3CCC2CC3)cc1 (configuration not stated)	M1 antag 41.2
COc1ccc(C(=O)C2CCCN(C3CSCCSC3)C2)cc1OC (configuration not stated)	M1 antag 97.2
c1ccc(-c2cc(-c3ccccc3)[n+](-c3ccccc3)c(-c3ccccc3)c2)cc1	M1 antag 42.9
COc1cc(CN2CC=C(c3ccc(F)cc3)CC2)cc(OC)c1	M1 antag 30.8
Cc1ccc(C(C)C)c(OCC#CCN2CCCC2)c1	M1 antag 89.6
Cc1ncc(CN2CCCC(C(=O)c3ccc(C(C)(C)C)cc3)C2)s1 (configuration not stated)	M1 antag 86.6
CCOC(=O)C1(CCc2ccccc2)CCN(C2CCSCC2)CC1	M1 antag 52.2
O=C1OCc2cc(N=Nc3c(O)[nH]c(=O)[nH]c3=O)ccc21	none
O=C(COc1ccc(Cl)cc1)NC1CN2CCC1CC2 (configuration not stated)	M1 antag 45.0
CCOC(=O)C1(CCCc2ccccc2)CCN(C2CCCC2)CC1	none
CCc1ccc2nc(N3CCC(C(=O)N4CCC5(CC4)OCCO5)CC3)sc2c1	M1 antag 40.6
COC(=O)C1=C(c2ccc(Cl)c(C(F)(F)F)c2)C[C@@H]2CC[C@H]1N2C(=O)N1CCC(O)(c2ccc(Cl)cc2)CC1	none
CC1CN1P(=S)(c1ccccc1)N1CC1C (configuration not stated)	none
CS(=O)(=O)c1ccc(C2=C(CNC(=O)c3nccs3)[C@H]3CC[C@@H](C2)N3CCOc2ccccc2)cc1	M1 antag 56.5
C[C@]12CCC3C(CC[C@H]4C[C@H](O)CC[C@]34C)C1CC(=O)[C@@H]2O (some centres not stated)	none
COc1ccc(-c2ccc(OC)c(OC)c2OC)cc1	none
COc1ccc(CN2CCCC(C(=O)c3ccc(Cl)cc3)C2)c(OC)c1 (configuration not stated)	M1 antag 38.6
Cc1ccc2nc(N3CCC(C(=O)N4CCC5(CC4)OCCO5)CC3)sc2c1	none
COc1ccc(-n2nnnc2C(c2ccnc3ccccc23)N2CCC(n3c(=O)[nH]c4ccccc43)CC2)cc1 (configuration not stated)	none
CCOC(=O)c1cccc(-[n+]2c(-c3ccccc3)cc(-c3ccccc3)cc2-c2ccccc2)c1	none
COC(=O)C12OCC34C(CC5C(C)=C(O)C(=O)CC5(C)C3C(O)C1O)OC(=O)C(OC(=O)/C=C(\C)C(C)C)C24 (configuration not stated)	none
C=C(C)[C@@]12OC3(c4ccccc4)O[C@@H]1C1[C@@H]4O[C@]4(CO)[C@@H](O)[C@]4(O)C(=O)C(C)=C[C@H]4[C@@]1(O3)[C@H](C)[C@H]2OC(=O)/C=C/C=C/c1ccccc1 (some centres not stated)	M1 antag 43.2
Cc1ccn2nc(S(=O)(=O)Nc3c(F)cccc3F)nc2n1	none
Cc1cccc(CNCCc2c[nH]c3ccccc23)c1	M1 ag parental 23.3
COc1cc(CNCCc2c[nH]c3ccccc23)cc(OC)c1	CHO-K1 Ca antag 25.4
Cn1cc(C(=O)N2CCCCC2)c2ccccc21	none
O=c1[nH]c(O)c(C=Nc2ccc(Cl)c(C(F)(F)F)c2)c(=O)[nH]1	M1 antag 40.8
Clc1ccc(OCC#CCN2CCCC2)cc1	M1 antag 32.3
CCC1CN1P(=O)(N1CCCC1)N1CC1CC (configuration not stated)	none
Fc1cccc(CNCCc2c[nH]c3ccccc23)c1	none
C#C[C@]1(O)CCC2C3C(=O)C=C4C=CCC[C@]4(C)C3CC[C@@]21C (some centres not stated)	none
CS(=O)(=O)c1ccc(C2=C(CNC(=O)c3ccncc3)[C@H]3CC[C@@H](C2)N3Cc2ccccc2)cc1	none
CC(C)S(=O)(=O)N1Cc2ccccc2-n2nncc2C1	M1 antag 46.5
C#CC1(O)CCC2C3CCC4=CC(=O)CCC4=C3C=CC21C (configuration not stated)	M1 ag parental 16.0
CCn1cc(CN2CCCC(C(=O)c3cccc(OC)c3)C2)c(C)n1 (configuration not stated)	M1 antag 50.3
CCN1C[C@@]2(COC)C3[C@@H](OC)[C@H]4[C@@H]1[C@@]3(C1C[C@H]3[C@H](OC(C)=O)C1[C@]4(OC(C)=O)C[C@H]3OC)[C@@H](OC)C[C@H]2OC(C)=O (some centres not stated)	none
Cc1ccc(-c2cc(-c3ccc(C)cc3)[n+](-c3ccc(C(=O)[O-])cc3)c(-c3ccc(C)cc3)c2)cc1	none
CCN(CC)CCCOC(=O)C(OC(C)C)(c1ccccc1)c1ccccc1	M1 antag 101.8
